The full ranking holds about 39,000 sequences; the median of “fluorescence intensity (a.u.)” is about 4,300, and the highest 2% start at about 39,000. The list comes from a sample in which the highest values are over-represented; it also holds similar and randomly drawn sequences.

Experimental findings from PMC7819943, “Rice protein-binding microarrays: a tool to detect cis-acting elements near promoter regions in rice” are described below.

The assay deals with T1, OsSMF1 (Oryza sativa, UniProt Q6ZLB0 1-436).
T1 sequence: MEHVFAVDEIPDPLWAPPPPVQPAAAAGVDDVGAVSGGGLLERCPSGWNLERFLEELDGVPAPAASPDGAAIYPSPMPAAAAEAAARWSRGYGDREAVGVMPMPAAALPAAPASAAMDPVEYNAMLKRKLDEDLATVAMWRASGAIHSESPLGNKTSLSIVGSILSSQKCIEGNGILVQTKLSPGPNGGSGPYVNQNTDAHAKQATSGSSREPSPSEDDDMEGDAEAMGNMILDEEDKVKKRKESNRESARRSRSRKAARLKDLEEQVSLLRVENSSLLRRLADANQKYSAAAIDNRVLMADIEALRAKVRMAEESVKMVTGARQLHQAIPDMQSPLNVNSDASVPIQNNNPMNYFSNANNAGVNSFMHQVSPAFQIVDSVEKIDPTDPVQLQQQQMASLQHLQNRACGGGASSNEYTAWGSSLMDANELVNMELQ
The assay can be described thus: protein-binding microarray (RPBM); PBS, 2% BSA, 51.3 ng/ul salmon testes DNA, 50 uM zinc acetate, 200 nM TF, 25 C, 1 h; high values mean tight binding. The note with it: protein: recombinant; tags: N-terminal polyhistidine and DsRed monomer fusion (pET32a); chain copies: 2; label: CyDye5-dUTP incorporated in the synthesized complementary strand; 3' TTTTT single-stranded linker to array surface; dsDNA, one strand shown. In outline:
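The binding signal for each feature is its fluorescence intensity in arbitrary units. An Axon 4000B scanner was used to read a custom Agilent array that had been made double-stranded with Cy5-dUTP primer extension, blocked with 2% BSA, incubated at 25 °C for 1 h with 200 nM protein in PBS, 2% BSA, salmon testes DNA and 50 µM zinc acetate, and washed. The protein was an N-terminal polyhistidine–DsRed transcription factor fusion from E. coli BL21-CodonPlus, purified on Ni–NTA.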
As for “CAAGACGGATTTATTAAGCCTAATTAATCTATCATTAGCGCGGAGTCACCTAGTGCAG”, the binding signal was 4110 fluorescence intensity (a.u.).
The figure for “GTTGACCGTCTACGTGGCATTCCACGTAGGCAGCTCATTTCGGAGTCACCTAGTGCAG” is 16600 fluorescence intensity (a.u.).
As for “CCGCCTTGCGTGGCTGAACTTCTTCTGATGGTCCCCGCCTCGGAGTCACCTAGTGCAG”, the binding signal is 3290 fluorescence intensity (a.u.).
The figure for “TCATTGGTATCTCAATGACATGTAGGACCTACATGAGTCACGGAGTCACCTAGTGCAG” is 8190 fluorescence intensity (a.u.); for “CTTTGCCACGGCGGTCTCTCGTCCTCTTCCTCCTCTCCGCCGGAGTCACCTAGTGCAG” it is 4190 fluorescence intensity (a.u.).
The figure for “GATTTCTTTCTGCCGTCATCTTCGAATATCCATGACTCGCCGGAGTCACCTAGTGCAG” is 3840 fluorescence intensity (a.u.); for “ACCACACCATCGAACATGGTGTAGCTCACGGTAGTCCCAACGGAGTCACCTAGTGCAG” it is 41000 fluorescence intensity (a.u.); for “AACCCTAAGACTAGAGGCGGGCTGGAGCGTGGAGGCGGGACGGAGTCACCTAGTGCAG” it is 3240 fluorescence intensity (a.u.).
The figure for “AAGTTTGGCTGTATTTATTCCACACCATAATTGAAAGTTTCGGAGTCACCTAGTGCAG” is 3160 fluorescence intensity (a.u.); for “TTAAGGACGATTTTGTAATTCAGCTGACAAGACGAGGGATCGGAGTCACCTAGTGCAG” it is 4300 fluorescence intensity (a.u.); for “CCGTACTCATAAAGGAAGTCGTTTTGGACAGCATCACGGTCGGAGTCACCTAGTGCAG” it is 4170 fluorescence intensity (a.u.).
On to “TGCAAGCAGCAAGCGTGTCACTACGTTTACATGACATGCACGGAGTCACCTAGTGCAG”, for which the binding signal is 47600 fluorescence intensity (a.u.).
The figure for “GAGAGGGGTGCGCAGTGTGTTGTGGTGGTGCACATGACGGCGGAGTCACCTAGTGCAG” is 3510 fluorescence intensity (a.u.); for “GCGGCCTATTGTTAGCGAGGAGTCACCCAGATTCTTCTCCCGGAGTCACCTAGTGCAG” it is 6870 fluorescence intensity (a.u.).
Consider “GAGGAGTGGGAGGAAAATGAGTGGTGGGGAAAGGATAGGGCGGAGTCACCTAGTGCAG”, for which the binding signal is 4150 fluorescence intensity (a.u.).
Regarding “TAGTCCAATCCATCGTGTTTCCACGTGGCGACCCAACCCCCGGAGTCACCTAGTGCAG”, the binding signal was 40000 fluorescence intensity (a.u.).
The figure for “TATGGTGATCCTAGCGATGAAACCGCCTAGCCCCGTTAGGCGGAGTCACCTAGTGCAG” is 64600 fluorescence intensity (a.u.); for “GTGTAGTTACCTTCTCGTAGGTGTCATCGAGGATGATGGCCGGAGTCACCTAGTGCAG” it is 3910 fluorescence intensity (a.u.); for “ACGATTAATTGTTTAGTAAGCGTGCTGACGTTAAACGAGACGGAGTCACCTAGTGCAG” it is 3690 fluorescence intensity (a.u.).
As for “CATCGTCCGCCGTGACACGCTGGCGGAGTCCGTGGTGCTACGGAGTCACCTAGTGCAG”, the binding signal was 5010 fluorescence intensity (a.u.).
Consider “CTATTAGAATATTTTATAATAGTTAATAGTTAATTAATTACGGAGTCACCTAGTGCAG”, for which the binding signal was 39700 fluorescence intensity (a.u.).
“CTCCTCTTCCCTTCCCTTCTCTCTTTTCTTTTCTCTCACACGGAGTCACCTAGTGCAG”: the binding signal was 28600 fluorescence intensity (a.u.).
The figure for “AATCTATATGTTATCGTCCTCCTCTTGCGTGTGGCTAGTTCGGAGTCACCTAGTGCAG” is 3750 fluorescence intensity (a.u.).
As for “CGGTCCGGGCGATTTGACCGGTCAAAAGGCGTGGCCACGACGGAGTCACCTAGTGCAG”, the binding signal is 3850 fluorescence intensity (a.u.).
The figure for “TGGGTCCCTCCATGCTGAGTCAGCTTGTCAATCGGGTCAACGGAGTCACCTAGTGCAG” is 21900 fluorescence intensity (a.u.).
For “TTCAAATGCCACCTAAACGCCACGTCAACCCCATAGACTACGGAGTCACCTAGTGCAG”, the binding signal is 15600 fluorescence intensity (a.u.).
Regarding “TTATCTCCTCATCCATTTTCATCCTCGTCTACATTCACTGCGGAGTCACCTAGTGCAG”, the binding signal was 24600 fluorescence intensity (a.u.).
The figure for “TCTTATACTAAGATAATAAGATTATATCCTTGTCATCCAACGGAGTCACCTAGTGCAG” is 4430 fluorescence intensity (a.u.); for “TGAAAATTTGTACACGTAAGTAATAGATGGTACCAATAGACGGAGTCACCTAGTGCAG” it is 5890 fluorescence intensity (a.u.).
The figure for “AGCCCACGTCCAGCTCACACACGCACCCACAACCGACCCACGGAGTCACCTAGTGCAG” is 6070 fluorescence intensity (a.u.).
For “AATTTAACTCTTTCCCGCGTGGATGGCCGCATATATATGCCGGAGTCACCTAGTGCAG”, the binding signal was 3460 fluorescence intensity (a.u.).
For the sequence “GGATCCCATTAACACGTGTCACCGTGGCATGCCACGTCATCGGAGTCACCTAGTGCAG”, the binding signal was 51400 fluorescence intensity (a.u.).
The figure for “GGCCGGAGGGCGGCCTCGGTGGCGTGGAGTTGGCAGCGGGCGGAGTCACCTAGTGCAG” is 3770 fluorescence intensity (a.u.); for “ACCTTGAGTTTGAGTGCGATTCCTCCCTTCTTTCGGTCACCGGAGTCACCTAGTGCAG” it is 21100 fluorescence intensity (a.u.); for “GTGGCGCGCGCGCGCACGCACGCTGGGCGACACGCCACGCCGGAGTCACCTAGTGCAG” it is 4530 fluorescence intensity (a.u.).
Take “GCCGCCGCTGTCGCCATCCACGCTCCGAGCGCCACTGCCACGGAGTCACCTAGTGCAG”: the binding signal was 3490 fluorescence intensity (a.u.).
The figure for “CAATCCCCTAGCCTCGCCACCCGCCACGTGTCGTCCCGCGCGGAGTCACCTAGTGCAG” is 13500 fluorescence intensity (a.u.).
For “GGGCAGATCCGGCGCCCGACGCCGGCGGATCCGCCGTCGTCGGAGTCACCTAGTGCAG”, the binding signal is 32500 fluorescence intensity (a.u.).
The figure for “GCGAGGGGCGGGGAGAGCAGCGGCGGCGGCGGAGCGCGGCCGGAGTCACCTAGTGCAG” is 39200 fluorescence intensity (a.u.); for “GACGACCTTGGCACCCAGCTTCCGTCACTCGCTCGCCGCGCGGAGTCACCTAGTGCAG” it is 3220 fluorescence intensity (a.u.).
Consider “TCTTGACATCCGGAATCATCACGCTCTTCCCAATCGAGGTCGGAGTCACCTAGTGCAG”, for which the binding signal was 3680 fluorescence intensity (a.u.).
As to “ATCGATCAGGCAATGAACCCATTATTGTTTGCCTCCAAAACGGAGTCACCTAGTGCAG”, the binding signal is 34100 fluorescence intensity (a.u.).
Regarding “ATAATTTGGTGTTACAGTAAACATTTGCTAATAATGGATTCGGAGTCACCTAGTGCAG”, the binding signal is 49500 fluorescence intensity (a.u.).
